In PubChem BioAssay (EPA / NIEHS):
Results filed as inconclusive are left out. The source holds several records for some structures; these can differ, active in one and inactive in another. Calls of active or inactive are those of the source. Rule for the calls, unless noted: active = hit-call score of the fitted dose curve at least 0.9, where 1 is the maximum; inactive = score below 0.9.

Experiments:
[1] = target: Estrogen receptor (Homo sapiens) (UniProt P03372); test: CCTE_Deisenroth_AIME_384WELL_LUC_Active: CCTE's 384-well Estrogen Receptor Transactivation Assay with AIME metabolic competence (ERTA luciferase; metabolism positive), Deisenroth Lab (AID 2284030; active = hit-call score of the fitted dose curve at least 0.9, where 1 is the maximum)
How it was run: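 Chemicals (10-point, 0.002-200 uM) were first incubated 2 hours with alginate-immobilized induced male Sprague Dawley rat liver S9. The conditioned medium was then applied to VM7Luc4E2 cells for 24 hours, with ER luciferase induction read by luminescence relative to 17beta-estradiol.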

[2] = CCTE_Deisenroth_AIME_384WELL_CTox_Active: Cytotoxicity Assessment (CTOX) in CCTE's 384-well Estrogen Receptor Transactivation Assay with AIME metabolic competence (metabolism positive), Deisenroth Lab (AID 2284037; active = hit-call score of the fitted dose curve at least 0.9, where 1 is the maximum;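 note: chemicals first conditioned 2 h by alginate-bound induced rat liver S9 before cells; activity means signal loss indicating cell death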)
How it was run: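 Cytotoxicity in VM7Luc4E2 breast cells, 24 hour, measured as protease-substrate fluorescence loss, after 2-hour metabolic conditioning with induced rat hepatic S9 in alginate microspheres. Concentrations 0.002 - 200 uM, 10 points, bidirectional fitting.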

[3] = target: Estrogen receptor (Homo sapiens) (UniProt P03372); test: CCTE_Deisenroth_AIME_384WELL_LUC_Inactive: CCTE's 384-well Estrogen Receptor Transactivation Assay without AIME metabolic competence (ERTA luciferase; metabolism negative), Deisenroth Lab (AID 2284038; active = hit-call score of the fitted dose curve at least 0.9, where 1 is the maximum;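 note: hits raise estrogen receptor luciferase signal so potencies reflect agonists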)
How it was run: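 Metabolism-negative mode: AIME lids stamped in alginate-water, no hepatic S9. 2 h chemical incubation → medium onto VM7Luc4E2 ERTA, 24 h. Readout luciferase luminescence; gain-of-signal fit vs 17beta-estradiol. Conc. 0.002 - 200 uM.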

[4] = CCTE_Deisenroth_AIME_384WELL_CTox_Inactive: Cytotoxicity Assessment (CTOX) in CCTE's 384-well Estrogen Receptor Transactivation Assay without AIME metabolic competence (metabolism negative), Deisenroth Lab (AID 2284039; active = hit-call score of the fitted dose curve at least 0.9, where 1 is the maximum;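 note: cell viability via live-cell protease substrate cleaved to fluorescent probe; cells exposed 24 h to medium preincubated 2 h with alginate-water beads without S9; loss of fluorescence signal means loss of viability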)
How it was run: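 Metabolism-negative arm: chemicals (10-point, 0.002 - 200 uM) preincubated 2 h with alginate-water lids, medium moved onto VM7Luc4E2 cells for 24 h. Fluorescent live-cell protease readout; bidirectional curve fit.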

[5] = target: Estrogen receptor (Homo sapiens) (UniProt P03372); test: CCTE_Deisenroth_AIME_384WELL_LUC_Shift: CCTE's 384-well Estrogen Receptor Transactivation Assay with AIME metabolic competence data shift (ERTA luciferase; difference in metabolism positive and negative), Deisenroth Lab (AID 2284041);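 note: shift is response with S9 minus without S9 so positive means metabolism raised ER signal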
How it was run: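 Test chemicals (0.002–200 uM, 10-point) were pre-incubated 2 h with alginate microspheres containing phenobarbital/beta-naphthoflavone-induced male Sprague Dawley rat liver S9 or water, then medium was transferred to VM7Luc4E2 cells for 24 h luciferase readout; shift = S9-positive minus S9-negative normalized response.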

[6] = CCTE_Shafer_MEA_acute_per_network_burst_spike_number_mean: CCTE's Neural Acute Assay for Average Number of Spikes in a Network Burst, Shafer Lab (AID 2284019);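 for AC50: curve fitted for loss of signal so actives reduce spikes per network burst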
How it was run: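 Percent change from baseline in mean spikes per network burst, spikes detected at 8x rms noise. Each compound at 0.03-40 uM in at least three wells of rat cortical cultures, recorded 40 min before and 40 min during exposure.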

[7] = CCTE_Shafer_MEA_acute_per_network_burst_spike_number_std: CCTE's Neural Acute Assay for Standard Deviation of Number of Spikes in a Network Burst, Shafer Lab (AID 2284020);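 note: fitted for decrease in spike-number SD versus DMSO so actives lower it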
How it was run: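 Endpoint: percent change from 40 min baseline in standard deviation of spikes per network burst, after 40 min compound exposure (0.03-40 uM, 37 C). Cortical rat neurons on MEA at DIV 13 or 15; spikes detected at 8x rms noise, 300-5000 Hz band-pass.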

[8] = CCTE_Shafer_MEA_acute_per_network_burst_electrodes_number_mean: CCTE's Neural Acute Assay for Mean Number of Electrodes in a Network Burst, Shafer Lab (AID 2284021);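 note: curves fitted for decreases only so hits reduce electrodes per burst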
How it was run: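 Rat primary cortical neurons on 48-well MEAs, DIV 13 or 15, were treated at 0.03-40 uM. Spikes were detected at 8x rms noise and recorded at 37 C. The mean electrodes per network burst in a 40 min exposure recording was expressed as percent change from a 40 min baseline.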

[9] = CCTE_Shafer_MEA_acute_network_burst_percentage: CCTE's Neural Acute Assay for Percentage of Network Bursts, Shafer Lab (AID 2284022);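 note: curves fitted for loss so actives lower network burst percentage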
How it was run: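 Rat primary cortical neuron networks on 48-well MEA plates, DIV 13 or 15, treated acutely with compound (0.03-40 uM, at least three wells). Percent of spikes within network bursts compared between 40-min recordings before and during exposure at 37 C, expressed as percent change.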

[10] = CCTE_Shafer_MEA_acute_cross_correlation_area: CCTE's Neural Acute Assay for Area of Cross Correlation, Shafer Lab (AID 2284024);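 note: curves fitted for loss of cross-correlation area so actives lower synchrony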
How it was run: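 Rat primary cortical neurons on 48-well MEA, DIV 13 or 15; compounds 0.03-40 uM. Baseline and post-exposure 40 min recordings at 37 C; percent change in area under pooled inter-electrode cross-correlation near zero lag, relative to DMSO.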

[11] = CCTE_Shafer_MEA_acute_cross_correlation_HWHM: CCTE's Neural Acute Assay for Cross Correlation at Half Width at Half Maximum, Shafer Lab (AID 2284026);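 note: percent change per well from pre-dose baseline in spike cross-correlogram half width; hits are a decrease in cross-correlogram half width relative to DMSO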
How it was run: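 Rat primary cortical neurons on 48-well MEA plates; 40-min baseline and 40-min post-exposure recordings at 37 C on DIV 13 or 15, compounds 0.03-40 uM. Spikes detected at 8x rms noise; percent change in cross-correlogram HWHM per well vs baseline.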

[12] = CCTE_Shafer_MEA_acute_synchrony_index: CCTE's Neural Acute Assay for Synchrony, Shafer Lab (AID 2284027);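 note: network synchrony index of spontaneous spiking in primary rat cortical neurons on MEAs; fitted for loss of signal so actives lower synchrony relative to DMSO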
How it was run: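 Rat cortical cultures, DIV 13/15; spikes detected at 8x rms noise, 300-5000 Hz band-pass. Compound 0.03-40 uM, ≥3 wells; 40-min pre- and post-exposure recordings, 37 C. Readout: % change in synchrony index; loss-of-signal fit vs DMSO.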

[13] = CCTE_Shafer_MEA_dev_firing_rate_mean: CCTE's Neural Network Formation Assay for Mean Firing Rate, Shafer Lab (AID 2284031);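 for AC50: curve fitted for loss of firing so AC50 reflects decreased mean firing rate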
How it was run: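 Read-out: spike count/recording length, averaged over active electrodes, then AUC across days 5, 7, 9, 12. Rat cortical cultures on MEA; continuous 12-day exposure, media and treatment renewed DIV 5, 9; DMSO baseline.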

[14] = CCTE_Shafer_MEA_dev_per_burst_spike_percent: CCTE's Neural Network Formation Assay for Percent of Spikes in a Burst, Shafer Lab (AID 2284032)
How it was run: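 Value is trapezoidal AUC over recordings on days 5, 7, 9 and 12 of the well-mean fraction of spikes falling in single-electrode bursts; rat cortical cultures exposed continuously from plating, treatment renewed DIV 5 and 9, fitted downward against DMSO.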

[15] = CCTE_Shafer_MEA_dev_active_electrodes_number: CCTE's Neural Network Formation Assay for Number of Active Electrodes, Shafer Lab (AID 2284040; active = hit-call score of the fitted dose curve at least 0.9, where 1 is the maximum;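 for AC50: potency for loss of active electrodes versus DMSO so lower counts are hits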)
How it was run: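 Developing rat cortical networks on MEAs, exposed DIV 0–12. Value is the AUC of active-electrode counts (≥5 spikes/min) from days 5, 7, 9, 12, relative to DMSO.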

[16] = CCTE_Shafer_MEA_dev_burst_rate: CCTE's Neural Network Formation Assay for Burst Rate, Shafer Lab (AID 2284042)
How it was run: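 Cells plated, treated day 0; recorded DIV 5, 7, 9, 12; fed and re-treated DIV 5, 9. Endpoint: bursts per recording time, active-electrode well mean, trapezoidal AUC, fitted in decreasing direction against DMSO baseline.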

[17] = target: Estrogen receptor (Homo sapiens) (UniProt P03372); test: CCTE_Deisenroth_AIME_96WELL_LUC_Active: CCTE's 96-well Estrogen Receptor Transactivation Assay with AIME metabolic competence (ERTA luciferase; metabolism positive), Deisenroth Lab (AID 2284023; active = hit-call score of the fitted dose curve at least 0.9, where 1 is the maximum)
How it was run: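 Metabolism-positive mode: induced rat hepatic S9 in alginate microspheres conditions test solutions (0.002 - 200 uM, 10 points) for 2 hours. VM7Luc4E2 ER luciferase reporter cells then exposed 24 h; positive-direction fit against 17beta-estradiol, n=4 typical.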

[18] = target: Estrogen receptor (Homo sapiens) (UniProt P03372); test: CCTE_Deisenroth_AIME_96WELL_LUC_Inactive: CCTE's 96-well Estrogen Receptor Transactivation Assay without AIME metabolic competence (ERTA luciferase; metabolism negative), Deisenroth Lab (AID 2284025; active = hit-call score of the fitted dose curve at least 0.9, where 1 is the maximum)
How it was run: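 Metabolism-negative arm: chemicals (0.002–200 uM, 10 points) incubated 2 h with alginate-water microspheres, then medium moved onto VM7Luc4E2 cells for 24 h luciferase read-out. Positive direction vs 17beta-estradiol; n≥4 experiments.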

[19] = CCTE_Deisenroth_AIME_96WELL_CTox_Active: Cytotoxicity Assessment (CTOX) in CCTE's 96-well Estrogen Receptor Transactivation Assay with AIME metabolic competence (metabolism positive), Deisenroth Lab (AID 2284028; active = hit-call score of the fitted dose curve at least 0.9, where 1 is the maximum)
How it was run: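 Cytotoxicity in VM7Luc4E2 breast cells after 24 h exposure to medium from a 2 h metabolic pre-incubation with induced rat hepatic S9 in alginate microspheres; fluorescent live-cell protease readout, 10-point series 0.002–200 uM, n=4.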

[20] = CCTE_Deisenroth_AIME_96WELL_CTox_Inactive: Cytotoxicity Assessment (CTOX) in CCTE's 96-well Estrogen Receptor Transactivation Assay without AIME metabolic competence (metabolism negative), Deisenroth Lab (AID 2284029; active = hit-call score of the fitted dose curve at least 0.9, where 1 is the maximum)
How it was run: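 Cytotoxicity in VM7Luc4E2 breast cells was scored as loss of fluorescent signal from a live-cell protease substrate 24 h after exposure, using bidirectional curve fitting. Test media came from a 2 h metabolism-negative pre-incubation (alginate-water, no hepatic S9) of compounds at 0.002-200 uM, with at least four replicates.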

Measured: AC50

Estrogen receptor (Homo sapiens), sequence (P03372 whole entry, looked up): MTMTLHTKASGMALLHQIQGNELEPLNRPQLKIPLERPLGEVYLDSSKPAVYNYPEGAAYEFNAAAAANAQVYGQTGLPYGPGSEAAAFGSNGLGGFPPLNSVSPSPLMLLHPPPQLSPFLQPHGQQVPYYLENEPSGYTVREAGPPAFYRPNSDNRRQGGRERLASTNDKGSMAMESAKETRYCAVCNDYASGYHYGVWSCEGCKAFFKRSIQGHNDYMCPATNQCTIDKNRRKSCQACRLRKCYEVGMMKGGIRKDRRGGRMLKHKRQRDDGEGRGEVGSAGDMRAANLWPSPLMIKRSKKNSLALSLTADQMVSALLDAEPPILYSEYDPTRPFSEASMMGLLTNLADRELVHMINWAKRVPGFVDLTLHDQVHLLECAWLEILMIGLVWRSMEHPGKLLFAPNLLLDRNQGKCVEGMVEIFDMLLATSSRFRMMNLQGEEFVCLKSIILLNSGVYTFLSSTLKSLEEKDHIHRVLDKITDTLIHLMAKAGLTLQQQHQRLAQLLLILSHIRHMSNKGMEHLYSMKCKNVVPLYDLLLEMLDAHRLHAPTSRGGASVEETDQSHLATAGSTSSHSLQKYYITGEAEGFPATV

O=c1cc(-c2ccccc2)oc2ccccc12
inactive: [2] | [3] | [4] | [5]
active: [1] 45.6 µM

CCOC(=O)c1ccccc1C(=C1C=C(Br)C(=O)C(Br)=C1)c1cc(Br)c(O)c(Br)c1
active: [11] 11.8 µM
inactive: [6] | [7] | [8] | [9] | [10] | [12]

CCCCC(CC)COC(=O)c1ccccc1O (stereo not drawn)
inactive: [6] | [7] | [8] | [9] | [10] | [11] | [12]

CCCCCCCCCCOS(=O)(=O)O
active: [2] 19.8 µM | [4] 19.8 µM
inactive: [1] | [3] | [5]

Nc1ncn([C@@H]2O[C@H](CO)[C@@H](O)[C@H]2O)c(=O)n1
inactive: [7] | [13] | [14] | [15] | [16]
active: [6] 992 nM | [8] 5 µM | [9] 8.38 µM | [10] 6.71 nM | [11] 7.72 µM | [12] 9.61 µM | [13] 3.41 µM | [15] 2.13 µM

CCO[Si](C)(OCC)OCC
inactive: [6] | [7] | [8] | [9] | [10] | [11] | [12]

CC(C)(C)c1ccc(OC(=O)c2ccccc2O)cc1
inactive: [19] | [20]
active: [17] 17.8 µM | [18] 23.7 µM

OC1CCCC1
inactive: [1] | [2] | [3] | [4] | [5]

O=C1C(N(CO)C(=O)NCO)N(CO)C(=O)N1CO (stereo not drawn)
inactive: [1] | [2] | [3] | [4] | [5]

CCCCC(CC)COCC1CO1 (stereo not drawn)
inactive: [6] | [7] | [8] | [9] | [10] | [11] | [12]

CCCCC/C=C\CCC=O
inactive: [1] | [3] | [4] | [5]
active: [2] 100 µM

O=C(c1ccc(O)cc1)c1ccc(O)cc1O
inactive: [6] | [7] | [8] | [9] | [10] | [11] | [12]

COc1ccc(-c2coc3cc(O)ccc3c2=O)cc1
inactive: [19]
active: [17] 6.69 µM | [18] 5.41 µM

CO[Si](OC)(OC)c1ccccc1
inactive: [6] | [7] | [8] | [9] | [10] | [11] | [12] | [1] | [2] | [3] | [5]

C=C[Si](OC(C)=O)(OC(C)=O)OC(C)=O
inactive: [6] | [7] | [8] | [9] | [10] | [11] | [12]

O=S1(=O)OC(c2ccc(O)cc2)(c2ccc(O)cc2)c2ccccc21
inactive: [1] | [2] | [3] | [4] | [5]

CC=C1CC2C=CC1C2 (stereo not drawn)
inactive: [1] | [2] | [3] | [4] | [5]

O=C(C=Cc1ccccc1)OCc1ccccc1
active: [3] 26.3 µM | [5] 22.9 µM
inactive: [1] | [2] | [4]
